Screening results as filed in PubChem BioAssay.
Hits are enriched below; roughly 5.5% of the tested compounds scored in any of these assays.
Mito fusion act: inhibitors of mitochondrial division or activators of mitochondrial fusion | S. cerevisiae fusion-defective mutant growth rescue, CellTiterGlo 48 h | Potency, µM (titrated, usually from 46.1 µM), inactives show at the highest dose growth rescue (activation), actives largely listed as activators | hit rate 0.23% among 320,000; also: % of control where 0% means no effect; nearly all actives have a fitted effect of over 45% in size
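Growth-rescue viability read-out: after 48 h at the non-permissive 37C in glycerol/ethanol YPEG, yeast mitochondrial fusion mutants are measured by CellTiterGlo luminescence; compounds (23 nl pinned per well) restoring growth score as division inhibitors or fusion activators.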
uPA surface inh: blocks generation of uPA at the cell surface. cell surface uPA generation assay, qHTS. hit rate 0.31% among 330,000. Potency, µM (titrated, usually from 38.3 µM), for the others: at the top dose activity change, negative = inhibition, most hits filed as inhibitors; active = well fitted inhibition curve with a large enough effect; inconclusive = small, poorly fitted or top-dose-only effect; inactive = no such curve, though single readings can be large or run the other way; tested in mouse RAW 264.7 cells; also: % is scaled to controls: 0 for no effect and ±100 for the full control effect; nearly all actives have a fitted effect of over 55% in size
Integrin act MD: integrin-mediated muscular dystrophy alleviation activation; Potency, µM (highest dose often 38.3 µM), without a hit: at the top dose activation, usual class: activators; hit rate 0.064% among 350,000; alpha7betagal myoblasts, beta-gal FDG fluorescence, 48 h;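 also: 100% = response of the positive control SU9516; nearly all actives have a fitted effect of over 60% in size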
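Alpha7betagal+/- myoblasts (passage 13) were plated 16-24 hr, then exposed to compounds (1:260 dilution of DMSO stock) for 48 hours at 37C. After MPER lysis, β-galactosidase reporter activity was read as FDG fluorescence (ex 480/em 540) after 30 minutes.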
RORgamma inh: ROR gamma (mouse) transcription inhibition; Drosophila S2 Gal4-RORgamma UAS-luciferase reporter, 20 h; Potency, µM (titrated, usually from 53.6 µM), for the others: at the top dose activity change, negative = inhibition, hits mostly inhibitors; hit rate 5.4% among 310,000; AID 2551; also: % is scaled to controls: 0 for no effect and ±100 for the full control effect; nearly all actives have a fitted effect of over 60% in size
Target sequence (P51450 whole entry, looked up, the tested form may be a part): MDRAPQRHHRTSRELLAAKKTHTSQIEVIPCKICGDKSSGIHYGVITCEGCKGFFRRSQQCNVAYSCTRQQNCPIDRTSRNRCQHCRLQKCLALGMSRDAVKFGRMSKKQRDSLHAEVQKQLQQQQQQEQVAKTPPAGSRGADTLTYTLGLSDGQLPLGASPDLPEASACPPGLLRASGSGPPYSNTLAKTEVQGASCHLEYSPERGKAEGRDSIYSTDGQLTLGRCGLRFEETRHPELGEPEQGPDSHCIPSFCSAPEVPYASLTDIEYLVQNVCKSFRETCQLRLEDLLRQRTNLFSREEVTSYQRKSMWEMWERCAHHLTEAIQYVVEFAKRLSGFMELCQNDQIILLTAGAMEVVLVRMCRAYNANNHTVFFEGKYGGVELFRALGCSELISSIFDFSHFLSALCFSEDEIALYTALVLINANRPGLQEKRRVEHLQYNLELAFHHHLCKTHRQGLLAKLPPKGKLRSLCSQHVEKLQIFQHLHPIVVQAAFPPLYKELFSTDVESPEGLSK
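Stably transfected Drosophila Schneider cells are the test system, with ROR gamma fused to Gal4 and luciferase under UAS control; luminescence is read after 20 hr of 700 uM copper sulfate induction at ambient temperature.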
BCR signal inh: chronic active BCR signaling inhibition; ABC-DLBCL IkBa-CBG/CBR reporter, luminescence ratio, 4 h; Potency, µM (series often up to 46.1 µM), for inactives: top-dose activity change, negative = inhibition, hits mostly inhibitors; hit rate 0.05% among 340,000; active = well fitted inhibition curve with a large enough effect in the signal ratio, with a control signal flat, not every such curve was filed as active; inconclusive = small, poorly fitted or top-dose-only effect, or effect the other way, or a change in a side signal; the % refers to the signal ratio;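 also: plate controls were basal doxycycline-induced cells for no effect and cells given 10 µM MG132 for full effect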
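TMD8 ABC-DLBCL cells carrying doxycycline-inducible green luciferase fused to IkappaBalpha plus unfused red luciferase were exposed to compounds (up to 46 uM) for 4 hrs at 37C. Activity came from the overlap-corrected green/red luminescence ratio.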
Gal4-VP16 FLuc: counter-screen for ROR gamma inhibitors: Gal4-VP16 reporter. AID 2546. Potency, µM (doses to about 53.6 µM), inactives show top-dose activity, negative = inhibition, hits mostly inhibitors. Drosophila S2 Gal4-VP16 UAS-luciferase, luminescence, 20 h. hit rate 3.5% among 310,000;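 also: Gal4-VP16 expression switched on by copper sulfate through the metallothionein promoter; % is scaled to controls: 0 for no effect and ±100 for the full control effect; nearly all actives have a fitted effect of over 50% in size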
Numbers without * were called inactive; ? = inconclusive; · = no result shown. Unless noted, calls follow the shape of the dose curve; as a rule, active = well fitted curve in the direction sought with a large enough effect; inconclusive = small, poorly fitted or top-dose-only effect, or another doubt; inactive = no such curve, though single readings can be large; an effect the other way counts as inactive or inconclusive. Potency is read from the fitted curve at half-maximal effect.

SMILES	Mito fusion act	uPA surface inh	Integrin act MD	RORgamma inh	BCR signal inh	Gal4-VP16 FLuc
FC(F)(F)c1cccc(NC(=S)NCCN2CCOCC2)c1	-2%	2%	-20%	-37%	-4%	-7%
Cc1cc2cc(CNC(=O)Nc3ccccc3)ccc2n1C	-2%	5%	7%	?	?	-2%
CCn1ncc(Cl)c1C(=O)NC(=S)Nc1ccccc1Br	7%	0%	-36%	8.9µM*	?	8.9µM*
CCCCN(C(=O)c1ccc([N+](=O)[O-])o1)c1c(N)n(CCCC)c(=O)[nH]c1=O	0%	?	-13%	·	7%	·
C/C(=N\NC(=S)NCCc1ccccc1)c1cccc(Br)c1	-8%	·	14%	4.5µM*	?	?
